Where “and” joins values, the source holds several entries; their conditions need not be identical. Equal values may be shown once. Records with an inconclusive call do not appear. A structure can be active in one record and inactive in another. Calls of active or inactive are those of the source. Calls come from the whole dose curve; as a rule, active = well fitted inhibition curve with a large enough effect; inconclusive = small, poorly fitted or top-dose-only effect; inactive = flat fitted curve, though single readings scatter.
How the values were obtained:
JCK = test: qHTS profiling for inhibitors of Plasmodium falciparum proliferation (AID 504749); note: potency is the fitted concentration of half-maximal effect; conditions: P. falciparum in erythrocytes, SYBR Green DNA, 72 h; series mostly up to 28.7 µM
Summary of the method: (§1)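 Readout was DNA-dye fluorescence from lysed cultures, ex 485/em 535 nm. Parasitized red cells had grown 72 h with compound; data scaled between 0.29 uM artemisinin and DMSO wells and corrected using vehicle-only plates.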

N140 = test: as above; conditions: P. falciparum in erythrocytes, SYBR Green DNA, 72 h; series mostly up to 28.7 µM
Summary of the method: as §1

P93_24 = test: as above; conditions: P. falciparum in erythrocytes, SYBR Green DNA, 72 h; series mostly up to 28.7 µM
Summary of the method: as §1

P94_40 = test: as above; conditions: P. falciparum in erythrocytes, SYBR Green DNA, 72 h; series mostly up to 28.7 µM
Summary of the method: as §1

PAD = test: as above; conditions: P. falciparum in erythrocytes, SYBR Green DNA, 72 h; series mostly up to 28.7 µM
Summary of the method: as §1

PC26 = test: as above; conditions: P. falciparum in erythrocytes, SYBR Green DNA, 72 h; series mostly up to 28.7 µM
Summary of the method: as §1

PC49 = test: as above; conditions: P. falciparum in erythrocytes, SYBR Green DNA, 72 h; series mostly up to 28.7 µM
Summary of the method: as §1

SC27B = test: as above; conditions: P. falciparum in erythrocytes, SYBR Green DNA, 72 h; series mostly up to 28.7 µM
Summary of the method: as §1

TAB109 = test: as above; conditions: P. falciparum in erythrocytes, SYBR Green DNA, 72 h; series mostly up to 28.7 µM
Summary of the method: as §1

TAB113 = test: as above; conditions: P. falciparum in erythrocytes, SYBR Green DNA, 72 h; series mostly up to 28.7 µM
Summary of the method: as §1

TAB165 = test: as above; conditions: P. falciparum in erythrocytes, SYBR Green DNA, 72 h; series mostly up to 28.7 µM
Summary of the method: as §1

W2 = test: as above; conditions: P. falciparum in erythrocytes, SYBR Green DNA, 72 h; series mostly up to 28.7 µM
Summary of the method: as §1

CRL-7250 = normal cell line; test: Cytotoxic Profiling of Annotated Libraries Using Quantitative High-Throughput Screening (AID 1296008); conditions: Five cell lines viability, CellTiter-Glo ATP luminescence, 48-72 h; max response: active compounds read low; note: potency is the fitted concentration of half-maximal effect; for max response: % is set by controls: 0 for no effect and ±100 for the full control effect
Summary of the method: (§2)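 Cells exposed to compounds for 48 or 72 hr at 37 degrees Celsius. Viability read as ATP-coupled luminescence with CellTiter-Glo after 10 min at room temperature.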

HEK293 = test: as above; conditions: Five cell lines viability, CellTiter-Glo ATP luminescence, 48-72 h; max response: active compounds read low
Summary of the method: as §2

HaCat [1] = test: as above; conditions: Five cell lines viability, CellTiter-Glo ATP luminescence, 48-72 h; max response: active compounds read low
Summary of the method: as §2

KB-3-1 = test: as above; conditions: Five cell lines viability, CellTiter-Glo ATP luminescence, 48-72 h; max response: active compounds read low
Summary of the method: as §2

NIH3T3 = test: as above; conditions: Five cell lines viability, CellTiter-Glo ATP luminescence, 48-72 h; max response: active compounds read low
Summary of the method: as §2

HACAT [2] = test: qHTS assay to identify novel small-molecules to repurpose for Merkel cell carcinoma treatment (AID 1296009); conditions: MCC and control cell lines, CellTiter-Glo viability, 72 h; at 44.8 µM (top of the series) unless noted
Summary of the method: (§3)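 Cells were incubated with compound for 72 hr at 37 degree celsius before CellTiter-Glo addition. Luminescence was normalized with no-cell wells as full cytotoxicity and DMSO as baseline.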

HEK293T = test: as above; conditions: MCC and control cell lines, CellTiter-Glo viability, 72 h; at 44.8 µM (top of the series) unless noted
Summary of the method: as §3

PC15 = test: qHTS profiling for inhibitors of Plasmodium falciparum proliferation (AID 504749); note: potency is the fitted concentration of half-maximal effect; conditions: P. falciparum in erythrocytes, SYBR Green DNA, 72 h; series mostly up to 28.7 µM
Summary of the method: as §1
Note: nearly all actives have a fitted effect of over 60% in size.

CCN(CCO)CCCC(C)Nc1ccnc2cc(Cl)ccc12 (centres undefined)
inactive: Potency (JCK) | Potency (N140) | Potency (P93_24) | Potency (P94_40) | Potency (PAD) | Potency (PC26) | Potency (PC49) | Potency (SC27B) | Potency (TAB109) | Potency (TAB113) | Potency (TAB165) | Potency (W2) | max response (CRL-7250) -6.76% and 0.809% | outcome (CRL-7250) | max response (HEK293) 2.34% | outcome (HEK293) | max response (HaCat [1]) -3.55% and -14.9% | outcome (HaCat [1]) | max response (KB-3-1) -5.86% and 9.19% and -2.52% | max response (NIH3T3) -2.56% | outcome (NIH3T3) | outcome (HACAT [2]) inactive [at 4.96 µM] | outcome (HEK293T) inactive [at 4.96 µM]

CN(C)c1ccc(O)c2c1C[C@H]1C[C@H]3[C@H](N(C)C)C(=O)C(C(N)=O)=C(O)[C@@]3(O)C(=O)C1=C2O
inactive: max response (CRL-7250) -30% | outcome (CRL-7250) | max response (HEK293) -11.2% | outcome (HaCat [1]) | max response (KB-3-1) 5.11% and -5.52% and -6.53% | max response (NIH3T3) -2.91% | outcome (NIH3T3) | outcome (HACAT [2])

Cn1c(NCCN(CCO)CCCc2ccc([N+](=O)[O-])cc2)cc(=O)n(C)c1=O
inactive: Potency (JCK) | Potency (N140) | Potency (P93_24) | Potency (P94_40) | Potency (PAD) | Potency (PC15) | Potency (PC26) | Potency (PC49) | Potency (SC27B) | Potency (TAB109) | Potency (TAB113) | Potency (TAB165) | max response (CRL-7250) -8.35% | outcome (CRL-7250) | outcome (HEK293) | max response (HaCat [1]) 0.714% | outcome (HaCat [1]) | max response (KB-3-1) 3.71% and -8.99% | max response (NIH3T3) 4.21% and -8.98% | outcome (HACAT [2]) | outcome (HEK293T)

CCC[C@@H]1C[C@@H](C(=O)N[C@@H]([C@H]2O[C@H](SC)[C@H](O)[C@@H](O)[C@H]2O)[C@@H](C)O)N(C)C1
inactive: Potency (JCK) | Potency (PAD) | Potency (PC15) | Potency (PC49) | Potency (TAB113) | max response (CRL-7250) -16.2% | outcome (CRL-7250) | max response (HEK293) -5.82% and -16.1% | max response (HaCat [1]) -11.9% and -14% | max response (KB-3-1) -5.54% | max response (NIH3T3) -4.88% and -7.89%
active: Potency (W2) 0.338 µM

O=C(NC(Cc1cc(=O)[nH]c2ccccc12)C(=O)O)c1ccc(Cl)cc1 (centres undefined)
inactive: Potency (JCK) | Potency (N140) | Potency (P93_24) | Potency (P94_40) | Potency (PAD) | Potency (PC15) | Potency (PC26) | Potency (PC49) | Potency (SC27B) | Potency (TAB109) | Potency (TAB113) | Potency (TAB165) | Potency (W2) | max response (CRL-7250) -2.81% | outcome (CRL-7250) | max response (HEK293) -6.76% and -6.81% | max response (HaCat [1]) -8.32% | outcome (HaCat [1]) | max response (KB-3-1) 9.29% | outcome (KB-3-1) | outcome (NIH3T3) | outcome (HACAT [2])

Cc1cc2c(s1)Nc1ccccc1N=C2N1CCN(C)CC1
inactive: Potency (JCK) | Potency (N140) | Potency (P93_24) | Potency (P94_40) | Potency (PAD) | Potency (PC15) | Potency (PC49) | Potency (SC27B) | Potency (TAB109) | Potency (TAB113) | Potency (TAB165) | outcome (CRL-7250) | max response (HEK293) 0.773% | outcome (HEK293) | max response (HaCat [1]) -13.9% | outcome (HaCat [1]) | max response (KB-3-1) 7.18% and 6.8% | outcome (KB-3-1) | outcome (NIH3T3) | outcome (HACAT [2]) | outcome (HEK293T)

Clc1ccc(C(Cn2ccnc2)OCc2ccc(Sc3ccccc3)cc2)c(Cl)c1 (centres undefined)
inactive: max response (CRL-7250) -3.19% | outcome (CRL-7250) | outcome (HEK293) | outcome (HaCat [1]) | max response (KB-3-1) -18.4% | max response (NIH3T3) -3.29% | outcome (NIH3T3) | outcome (HACAT [2]) | outcome (HEK293T)
active: Potency (HEK293) 26.4 µM

O=C(NCC1CCCCN1)c1cc(OCC(F)(F)F)ccc1OCC(F)(F)F (centres undefined)
inactive: max response (CRL-7250) -77.3% | outcome (CRL-7250) | max response (HEK293) -82.7% | max response (HaCat [1]) -9.94% and -10.2% | max response (KB-3-1) 3.67% | max response (NIH3T3) -7.85%

CN(C)C(=O)COC(=O)Cc1ccc(OC(=O)c2ccc(N=C(N)N)cc2)cc1
inactive: Potency (JCK) | Potency (N140) | Potency (P93_24) | Potency (P94_40) | Potency (PAD) | Potency (PC15) | Potency (PC26) | Potency (PC49) | Potency (SC27B) | Potency (TAB109) | Potency (TAB113) | Potency (TAB165) | Potency (W2) | outcome (CRL-7250) | max response (HEK293) 2.71% | outcome (HEK293) | max response (HaCat [1]) 3.28% | outcome (HaCat [1]) | max response (KB-3-1) 4.33% and 2.16% | max response (NIH3T3) 2.87% | outcome (NIH3T3) | outcome (HACAT [2]) | outcome (HEK293T)

Clc1ccc(C(Cn2ccnc2)OCc2c(Cl)cccc2Cl)c(Cl)c1 (centres undefined)
inactive: max response (CRL-7250) -2.52% | outcome (CRL-7250) | max response (HaCat [1]) 1.49% | outcome (HaCat [1]) | max response (KB-3-1) -15.6% and -6.5% and -4.2% | max response (NIH3T3) -3.81% and -0.381% | outcome (NIH3T3) | outcome (HACAT [2])
active: Potency (HEK293) 7.5 µM

Cc1ncc([N+](=O)[O-])n1CC(C)O (centres undefined)
inactive: Potency (JCK) | Potency (N140) | Potency (P93_24) | Potency (P94_40) | Potency (PAD) | Potency (PC15) | Potency (PC26) | Potency (PC49) | Potency (SC27B) | Potency (TAB109) | Potency (TAB113) | Potency (TAB165) | Potency (W2) | max response (CRL-7250) -19.5% | outcome (CRL-7250) | max response (HEK293) 3.63% | outcome (HEK293) | max response (HaCat [1]) -8.77% | outcome (HaCat [1]) | max response (KB-3-1) 2.22% and 6.66% | max response (NIH3T3) 2.47% | outcome (NIH3T3) | outcome (HACAT [2]) | outcome (HEK293T)

Source: PubChem BioAssay (NCATS)
